Five compounds from PubChem BioAssay can be followed below.

Active and inactive are the calls of the source.

Test [1] in a line: small molecules captured by biotinylated probe aFSTL3 – biochemical, small-molecule microarray, fluorescence 635/667, stem cell growth factor project, primary screen (AID 1064).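 Further: measures binding of the biotinylated anti-FSTL3 antibody to printed compounds.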 The following applies: higher = more signal.
Test [2] is described as follows: binders from COS7 lysate, DM2A8 probe, primary screen, torsin A project, cell lysate, small-molecule microarray, fluorescence 635/667 (AID 1065). The following applies: higher = more signal, COS7 lysate expressing mutant human TOR1A.
The nature of test [3]: small molecules captured by biotinylated probe aFGF2 – biochemical, small-molecule microarray, fluorescence 635/667, stem cell growth factor project, primary screen (AID 1067).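 Further: measures binding of biotinylated aFGF2 protein to printed compounds on slides; z-score merges feature fluorescence and signal-to-noise across triplicate slides.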 The note with it: higher = more signal.
Test [4] is described as follows: small molecules captured by biotinylated probe aFGF10 – biochemical, small-molecule microarray, fluorescence 635/667, stem cell growth factor project, primary screen (AID 1071).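 Further: score merges 667 nm spot intensity and signal to noise from triplicate slides.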 The following applies: higher = more signal.
The target of test [5] is Neurogenic locus notch homolog protein 2 (Homo sapiens) (UniProt Q04721). Briefly: small molecules binding Notch2 protein – biochemical, small-molecule microarray, 635 nm fluorescence, stem cell growth factors, primary screen (AID 1073). The note with it: higher = more signal.
Test [6] concerns the target Pro-neuregulin-1, membrane-bound isoform (Homo sapiens) (UniProt Q02297). Briefly: small molecules binding neuregulin-1 protein – biochemical, small-molecule microarray, fluorescence 635/667, psychiatric disease protein project, primary screen (AID 1075).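 Further: score combines 667 nm spot fluorescence with signal to noise.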 The following applies: NRG1 binding, 635 nm fluorescence, higher = more signal.
Test [7] concerns Neuregulin-1 EGF-like domain. Kind of test: small molecules binding NRG1 EGF domain – biochemical, small-molecule microarray, 635 nm fluorescence, primary screen (AID 1081).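 Further: binding of the protein to compounds printed on small-molecule microarray slides.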 The following applies: higher = more signal.
The nature of test [8]: FRG1 expression reporter modulators in myotubes – cell-based, C2C12 myotubes, firefly/Renilla luciferase, luminescence, FRG1 inhibition for FSHD, primary screen (AID 1084). The note with it: FRG1 promoter luciferase, higher = more signal, called active from +8 up or from −8 down.
A short description of test [9]: small molecules captured by biotinylated probe aFST – biochemical, small-molecule microarray, fluorescence 635/667, stem cell growth factor project, primary screen (AID 1086).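 Further: score merges 667 nm fluorescence with signal-to-noise of each printed compound spot.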 The following applies: higher = more signal.
Test [10] in a line: binders of probe aHhip on microarray, primary screen, stem cell growth factor project, biochemical, small-molecule microarray, fluorescence 635/667 (AID 1087).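 Further: score merges spot fluorescence at 667nm with spot signal to noise ratio.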 The following applies: higher = more signal.
Test [11] concerns PRMT1 (protein arginine N-methyltransferase 1). Briefly: small molecules binding arginine methyltransferase PRMT1 – biochemical, small-molecule microarray, 635 nm fluorescence, primary screen (AID 1088).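 Further: binding of Prmt1 protein to compounds spotted on small-molecule microarray slides.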 The note with it: higher = more signal.
Test [12] in a line: growth effects on S. cerevisiae YJM789 – YJM789 clinical isolate, OD600, 24 h, basal, primary screen (AID 1089).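 Further: growth of clinical yeast isolate S. cerevisiae YJM 789 seeded 1000 cells per well; test concentration not given here.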 The following applies: higher = more signal, called active from +8 up or from −8 down.
A short description of test [13]: S. pombe growth modifiers, basal conditions – strain 972, OD600, 24 h, no modulator, primary screen (AID 1090).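 Further: basal condition with compound alone and no growth modifier present; test concentration not given here.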 The note with it: S. pombe 972 growth, higher = more signal, called active from +8 up or from −8 down.
The nature of test [14]: budding yeast growth modifiers under rapamycin – strain BY4716, OD600, 96 h, primary screen (AID 1091). Further: test concentration not given here. The note with it: S. cerevisiae BY4716 + rapamycin, higher = more signal, called active from +8 up or from −8 down.
In test [15] the target is Torsin-1A-interacting protein 2 (Homo sapiens) (UniProt Q8NFQ8). Briefly: small molecules binding lysate-expressed LULL1 – cell lysate, human LULL1 lysate, 635/667 nm fluorescence, primary screen (AID 1092).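 Further: score merges per-feature 667 nm fluorescence with signal-to-noise.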 The following applies: small-molecule microarray, hLULL1 lysate binding, 635 nm fluorescence; higher = more signal.
Test [16] can be described thus: optical density change of DRC41 E. coli – strain DRC41, OD650, 24 h, E. coli filamentation project, primary screen (AID 1093).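 Further: MC1000 strain lacking acrAB efflux and sulA so SOS filamentation is blocked; test concentration not given here.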 The following applies: E. coli DRC41 growth, higher = more signal, called active from +8 up or from −8 down.
Test [17] is described as follows: probe aLefty2 binding to arrayed compounds – biochemical, biotinylated probe, 635/667 nm fluorescence, primary screen (AID 1094).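 Further: score merges spot fluorescence near 667 nm with spot signal-to-noise ratio.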 The following applies: small-molecule microarray, higher = more signal.
The test system of test [18] is Noggin (protein binding on small-molecule microarray). Kind of test: small molecules binding Noggin protein – biochemical, 635/667 nm fluorescence, primary screen (AID 1095).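 Further: score merges 667 nm feature fluorescence with signal to noise over triplicate slides.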 The note with it: 635 nm fluorescence, higher = more signal.
The target in test [19] is Neurogenic locus notch homolog protein 3 (Homo sapiens) (UniProt Q9UM47). Kind of test: small molecules binding NOTCH3 protein – biochemical, 635/667 nm fluorescence, primary screen (AID 1096). The note with it: small-molecule microarray, 635 nm fluorescence, higher = more signal.
A short description of test [20]: probe aEGFR binding to arrayed compounds – biochemical, biotinylated probe, 635/667 nm fluorescence, primary screen (AID 1097).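 Further: probe is a biotinylated anti-EGFR antibody binding compounds printed on slides; score combines fluorescence near 667 nm and signal to noise of each spot.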 The note with it: small-molecule microarray, higher = more signal.

Torsin-1A-interacting protein 2 (Homo sapiens), sequence (Q8NFQ8 whole entry, looked up): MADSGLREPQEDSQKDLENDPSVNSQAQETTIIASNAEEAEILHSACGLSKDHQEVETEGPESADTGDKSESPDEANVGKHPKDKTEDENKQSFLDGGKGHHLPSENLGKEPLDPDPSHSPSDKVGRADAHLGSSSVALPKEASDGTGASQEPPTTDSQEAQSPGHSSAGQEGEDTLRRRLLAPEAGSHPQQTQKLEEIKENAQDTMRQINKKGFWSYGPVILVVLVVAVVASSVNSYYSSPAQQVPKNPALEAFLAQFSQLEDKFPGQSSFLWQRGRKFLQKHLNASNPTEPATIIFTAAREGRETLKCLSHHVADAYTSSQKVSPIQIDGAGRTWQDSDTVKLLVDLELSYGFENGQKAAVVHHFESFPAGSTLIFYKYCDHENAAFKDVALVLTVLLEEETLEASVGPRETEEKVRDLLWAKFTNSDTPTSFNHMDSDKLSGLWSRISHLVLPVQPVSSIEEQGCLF
Pro-neuregulin-1, membrane-bound isoform (Homo sapiens), sequence (Q02297 whole entry, looked up, the tested form may be a part, canonical isoform): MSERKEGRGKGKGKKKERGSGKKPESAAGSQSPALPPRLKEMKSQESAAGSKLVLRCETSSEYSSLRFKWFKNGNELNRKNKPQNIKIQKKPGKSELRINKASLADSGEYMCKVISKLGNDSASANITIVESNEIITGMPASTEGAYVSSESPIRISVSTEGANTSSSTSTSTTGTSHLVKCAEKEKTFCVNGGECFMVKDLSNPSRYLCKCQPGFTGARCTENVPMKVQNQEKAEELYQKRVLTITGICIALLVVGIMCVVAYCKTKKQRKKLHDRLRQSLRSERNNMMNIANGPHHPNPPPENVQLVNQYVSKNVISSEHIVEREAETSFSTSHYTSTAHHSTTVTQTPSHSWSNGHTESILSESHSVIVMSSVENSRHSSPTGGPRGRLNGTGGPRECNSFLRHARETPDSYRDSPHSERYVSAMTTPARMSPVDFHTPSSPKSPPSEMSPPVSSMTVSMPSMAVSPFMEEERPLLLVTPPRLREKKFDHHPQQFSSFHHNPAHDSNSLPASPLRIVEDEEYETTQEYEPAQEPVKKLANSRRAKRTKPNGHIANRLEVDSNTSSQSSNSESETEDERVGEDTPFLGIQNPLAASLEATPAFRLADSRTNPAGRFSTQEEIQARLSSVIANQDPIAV
Neurogenic locus notch homolog protein 3 (Homo sapiens), sequence (Q9UM47 whole entry, looked up): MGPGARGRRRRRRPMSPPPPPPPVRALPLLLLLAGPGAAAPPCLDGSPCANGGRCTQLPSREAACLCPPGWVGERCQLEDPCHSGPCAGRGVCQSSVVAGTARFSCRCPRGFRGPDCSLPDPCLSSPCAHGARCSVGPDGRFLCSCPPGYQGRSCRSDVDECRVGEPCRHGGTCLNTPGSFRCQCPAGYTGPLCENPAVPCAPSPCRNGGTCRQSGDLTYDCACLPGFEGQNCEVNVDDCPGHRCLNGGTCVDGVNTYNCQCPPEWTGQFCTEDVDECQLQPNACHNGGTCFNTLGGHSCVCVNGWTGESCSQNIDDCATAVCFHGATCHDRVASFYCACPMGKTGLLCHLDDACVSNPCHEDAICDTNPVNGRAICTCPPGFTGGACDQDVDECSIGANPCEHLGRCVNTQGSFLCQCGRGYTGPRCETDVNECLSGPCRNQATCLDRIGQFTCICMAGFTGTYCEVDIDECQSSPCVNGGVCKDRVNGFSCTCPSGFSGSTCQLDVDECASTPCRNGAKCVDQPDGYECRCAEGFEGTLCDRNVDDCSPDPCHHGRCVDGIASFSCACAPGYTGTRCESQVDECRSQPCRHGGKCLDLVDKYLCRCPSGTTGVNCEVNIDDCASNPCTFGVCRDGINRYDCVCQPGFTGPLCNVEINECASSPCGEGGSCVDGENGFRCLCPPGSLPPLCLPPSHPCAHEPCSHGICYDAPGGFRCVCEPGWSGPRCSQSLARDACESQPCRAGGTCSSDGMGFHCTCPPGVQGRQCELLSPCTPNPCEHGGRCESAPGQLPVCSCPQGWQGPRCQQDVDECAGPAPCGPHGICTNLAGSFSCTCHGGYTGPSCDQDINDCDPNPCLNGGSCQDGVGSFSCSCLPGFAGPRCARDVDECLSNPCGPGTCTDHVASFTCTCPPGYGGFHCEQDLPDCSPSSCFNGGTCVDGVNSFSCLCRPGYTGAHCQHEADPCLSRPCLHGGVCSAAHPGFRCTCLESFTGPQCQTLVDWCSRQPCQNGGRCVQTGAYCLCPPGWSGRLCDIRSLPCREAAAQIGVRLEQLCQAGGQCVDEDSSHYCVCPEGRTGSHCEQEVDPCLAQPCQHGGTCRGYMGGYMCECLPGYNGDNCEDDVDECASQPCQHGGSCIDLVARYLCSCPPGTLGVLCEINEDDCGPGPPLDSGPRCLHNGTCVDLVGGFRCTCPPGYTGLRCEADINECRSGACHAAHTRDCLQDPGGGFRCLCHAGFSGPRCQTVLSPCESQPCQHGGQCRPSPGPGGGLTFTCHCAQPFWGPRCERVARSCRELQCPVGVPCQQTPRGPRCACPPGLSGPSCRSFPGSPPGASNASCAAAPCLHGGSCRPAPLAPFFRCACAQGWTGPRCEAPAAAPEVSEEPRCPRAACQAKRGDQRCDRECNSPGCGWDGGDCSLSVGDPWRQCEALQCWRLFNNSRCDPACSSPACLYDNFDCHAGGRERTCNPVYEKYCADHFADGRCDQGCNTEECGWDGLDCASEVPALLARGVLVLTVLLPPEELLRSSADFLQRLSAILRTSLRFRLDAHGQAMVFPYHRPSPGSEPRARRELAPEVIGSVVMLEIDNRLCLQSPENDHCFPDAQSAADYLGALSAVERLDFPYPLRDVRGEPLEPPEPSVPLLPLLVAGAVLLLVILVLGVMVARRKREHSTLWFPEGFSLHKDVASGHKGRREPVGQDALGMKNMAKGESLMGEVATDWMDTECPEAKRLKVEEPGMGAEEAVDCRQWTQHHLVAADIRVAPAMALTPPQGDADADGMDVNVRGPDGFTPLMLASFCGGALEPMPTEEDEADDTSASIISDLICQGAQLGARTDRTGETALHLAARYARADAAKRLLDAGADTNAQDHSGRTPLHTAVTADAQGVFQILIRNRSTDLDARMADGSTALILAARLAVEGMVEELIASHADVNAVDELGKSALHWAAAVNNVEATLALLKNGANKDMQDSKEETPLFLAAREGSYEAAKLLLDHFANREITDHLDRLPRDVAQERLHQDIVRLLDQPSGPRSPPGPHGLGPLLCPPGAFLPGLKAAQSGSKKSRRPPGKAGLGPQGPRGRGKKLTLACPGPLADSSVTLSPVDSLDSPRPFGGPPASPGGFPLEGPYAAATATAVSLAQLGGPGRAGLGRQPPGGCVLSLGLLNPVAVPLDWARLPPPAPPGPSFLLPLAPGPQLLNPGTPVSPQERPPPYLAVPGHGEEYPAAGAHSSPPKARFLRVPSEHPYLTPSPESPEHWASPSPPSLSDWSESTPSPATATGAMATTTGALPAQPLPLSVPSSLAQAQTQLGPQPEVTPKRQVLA

With `CC1CC/C=C\[C@H]2OC34C=CCN(CCN5CCOCC5)C(=O)[C@H]3N(C(CO)C(C)C)C(=O)[C@@H]4C2C(=O)O1` (stereo not given in full), the composite z-score was -0.0695 in [1]; 0.949 in [2]; -0.133 in test [3]; -0.528 in test [4]; -0.916 in test [5]; 1.77 in [6]. The composite z-score in [7] is 0.907; in [9], -0.249; in [10], -0.069; in [11] it was 1.42; in test [15], 3.2; in test [17] it was -0.109. In addition, the composite z-score in [18] was 0.122; in [19], 0.398; in [20], -0.0332. In addition, the z-score was -0.363 (inactive) in test [8]; -0.662 (inactive) in test [12]; -0.145 (inactive) in test [13]; -0.188 (inactive) in test [14]; -0.651 (inactive) in test [16].

In the case of `CS(=O)(=O)CCOC(=O)C1=CC(CCCO)=CC(C2CC2)N(Cc2sc3ccccc3c2Cl)C=C1C(=O)OCCS(C)(=O)=O` (stereo not given), the composite z-score in test [1] was -0.143; in test [2] it was 0.0105; in [3] it was 0.0498; in [4] it was 0.4; in [5] it was 1.36; in test [6], 1.92. Also, the composite z-score is 1.18 in test [7]; 0.903 in test [9]; -0.134 in [10]; 1.13 in [11]; 3.09 in test [15]; 0.247 in test [17]. Moreover, the composite z-score amounted to 0.482 in [18], 1.09 in [19] and 0.0432 in [20]. The z-score in test [8] was -0.133 (inactive); in test [12], -0.853 (inactive); in [13] it was -5.1 (inactive); in test [14], -1.47 (inactive); in [16] it was 0.189 (inactive).

With `COc1c(C)cc(-c2cc3c(c(CCc4ccccc4)n2)[Si](C(C)C)(C(C)C)O[C@H]3c2ccccc2)cc1C`, the composite z-score in [1] is -0.473; in test [2], -0.0939; in test [3], -0.166; in test [4], -0.0024; in test [5] it was -0.0773; in test [6] it was -0.133. For the same compound, the composite z-score in test [7] was -0.0748; in [9] it was 0.125; in test [10], -0.0296; in test [11] it was -0.848; in test [15], 0.0198; in test [17], -0.0519. In addition, the composite z-score in test [18] was 0.108; in test [19], 0.24; in [20], -0.162. Besides, the z-score was -0.278 (inactive) in [8]; 0.864 (inactive) in [12]; 0.307 (inactive) in test [13]; 33.1 (active) in test [14]; -0.899 (inactive) in test [16].

For `C[C@]1(C(=O)O)c2ccccc2C(=O)N(Cc2cc(C(F)(F)F)cc(C(F)(F)F)c2)[C@H]1c1ccc(CO)cc1`, the composite z-score in test [1] was -0.0018; in test [2] it was -0.48; in test [3] it was -0.152; in test [4] it was 0.159; in test [5] it was -0.0211; in [6], -0.179. The composite z-score in [7] is 0.0653; in test [9], 0.192; in test [10], -0.236; in test [11], 1.43; in [15] it was 0.834; in test [17], -0.141. The composite z-score was 0.414 in test [18], 0.483 in [19] and -0.186 in test [20]. Moreover, the z-score in test [8] was 0.192 (inactive); in test [12], 0.652 (inactive); in test [13], 0.559 (inactive); in test [14], -0.754 (inactive); in [16], 0.305 (inactive).

In the case of `CC[C@@H](O[Si](C#C[Si](C(C)C)(C(C)C)C(C)C)(C(C)C)C(C)C)c1cn([C@H](C)c2ccccc2)nn1`, the composite z-score in test [1] is -0.51; in test [2], 0.488; in test [3] it was -0.0797; in [4], 0.663; in test [5], 0.728; in test [6] it was 0.284. The composite z-score was 0.739 in test [7]; 0.129 in test [9]; 0.115 in [10]; 0.991 in test [11]; 0.382 in test [15]; -0.148 in test [17]. Also, the composite z-score in test [18] was 0.391; in test [19] it was 0.785; in [20] it was -0.0332. In addition, the z-score in [8] was -0.0777 (inactive); in test [12] it was 0.685 (inactive); in test [13], 0.0803 (inactive); in test [14], 0.529 (inactive); in [16], 0.612 (inactive).
